The results in this text go back to PubChem BioAssay.

Activity calls are given as the source filed them.
Also: test concentration not given here.

The nature of one assay: basal MM1S mitochondrial membrane potential changes, profiling panel, cell-based, JC-1 fluorescence, 24 h, 100 nL compound (AID 1170). Conditions: higher = more signal.
Molecule `CCOC(=O)N1C(c2ccc(OCCCO)cc2)=NC(C(=O)OC)N1C(=O)OCC` (configuration not stated) gave a z-score of 0.0773.
`C=CCOC(=O)[C@H]1[C@@H]2C(=O)O[C@@H](c3ccccc3)[C@@H](c3ccccc3)N2[C@@H](c2ccc(OCCOC(=O)[C@H]3C[C@H]4C(=O)N[C@@H](CCCC[N+](C)(C)C)C(=O)N4[C@H]3c3ccc(O)cc3)cc2)[C@]12C(=O)Nc1ccccc12`: the z-score was -0.0465.
The molecule `CC(C)N1C(=O)c2ccccc2[C@](C)(C(=O)NCCCN(C)C)[C@@H]1c1ccc(CO)cc1` gave a z-score of 0.413.
With `C=CCC(OC(C)=O)[C@@H]1[C@@H](N(Cc2ccc(-c3ccccc3)cc2)C(=O)c2ccc(C)cc2)c2cc(OCCCO)ccc2N1C(=O)c1ccc2ccccc2n1` (some centres not stated), the z-score was determined as 1.96.
Still for that read-out and setting: for `COC(=O)[C@@]1(Cc2ccc(F)cc2)[C@H]2c3cc(C(=O)N4CCCC4)n(Cc4ccc(Cl)c(C(F)(F)F)c4)c3C[C@H]2CN1C(=O)c1ccccc1` the value was -1.96; for `COCCCNC(=O)[C@@]1(Cc2ccccc2I)c2ccccc2C(=O)N(Cc2ccccc2)[C@H]1c1ccc(CO)cc1`, 0.651.
Take `CC(=O)NCCCC[C@@H]1NC(=O)[C@@H]2C[C@H](C(=O)NCc3ccc(F)cc3)[C@H](c3ccc(O)cc3)N2C1=O`: the z-score came to 0.28.
Molecule `CCOC(=O)C1=CC[C@@H](c2cccc(Cl)c2)N(S(=O)(=O)c2ccc(C)cc2)[C@H]1c1ccc(C#N)cc1` displayed a z-score of -1.29.
`CCCNC(=O)[C@@]1(C)c2ccccc2C(=O)N(Cc2cc(C(F)(F)F)cc(C(F)(F)F)c2)[C@H]1c1ccc(CO)cc1`: the z-score is -0.643.
The same measure, in the same setting: for `COC(=O)c1c2oc(c1C(=O)OC)C(=O)N[C@H](Cc1ccccc1)Cn1nncc1C1(CCCCC1)NC(=O)N[C@H](CO)CC2` the value was -0.936.
Still for that read-out and setting: for `CN(C)CCCC[C@@H]1NC(=O)[C@@H]2C[C@H](C(=O)NCc3ccc(F)cc3)[C@H](c3cccc(OCCO)c3)N2C1=O` the value was -0.749; for `COc1ccc([Si](C)(C)[C@@H]2[C@@H](CCn3cc([C@H](O)c4ccccc4)nn3)O[C@]3(C(=O)N(C)c4ccccc43)[C@H]2C)cc1`, -0.252.

The next assay can be described thus: A549 lung cancer cell viability effects, profiling panel, resazurin fluorescence, 24 h, PK04 Diversity Set (AID 1171). Conditions: higher = more signal, called active from +8 up or from −8 down.
Consider `COc1ccc(C#Cc2ccc3c(c2)[C@]2(C(=O)N3)[C@H](C(=O)N3CCN(c4ncccn4)CC3)[C@H]3C(=O)O[C@H](c4ccccc4)[C@H](c4ccccc4)N3[C@@H]2c2ccc(O)cc2)cc1`, for which the z-score was -0.164 (inactive).
As for `CCCC[C@H]1C[C@@H]1[C@@H]1N(P(=O)(c2ccccc2)c2ccccc2)[C@](CO)(c2ccccc2)CC12CC2`, the z-score is 0.936 (inactive).
As to `O=C(N1CCCCC1)[C@]1(CCS(=O)(=O)c2ccccc2)N=C(c2ccc(OCCCO)cc2)O[C@@H]1c1ccccc1`, the z-score is -1.32 (inactive).
Turning to `OCCCc1cc[n+](Cc2cccc(OC(F)(F)F)c2)cc1`, the z-score was 0.484 (inactive).
Regarding `COc1ccc([Si](C)(C)[C@H]2[C@H](CC(=O)N3CCC[C@H]3CO)O[C@@]3(C(=O)N(Cc4cccc(N5CCC5=O)c4)c4ccccc43)[C@@H]2C)cc1`, the z-score was -1.2 (inactive).
In the case of `CCCNC(=O)[C@@]1(c2ccc([N+](=O)[O-])cc2)CC(=O)N(CC23CC4CC(CC(C4)C2)C3)[C@@H]1c1ccc(CO)cc1I`, the z-score was -3.39 (inactive).
As to `CCCNC(=O)[C@@]1(C)c2ccccc2C(=O)N(Cc2cc(F)cc(C(F)(F)F)c2)[C@H]1c1ccc(CO)cc1`, the z-score is 1.79 (inactive).
In the case of `C=C[C@H](C)[C@H](OC(=O)Nc1ccc(OC)cc1)c1ccc(O)c2ccccc12`, the z-score is -0.232 (inactive).
`O=c1cccc(-c2ccccc2)o1`: the z-score is 0.299 (inactive).
For `CC1CC/C=C\[C@H]2OC34C=CCN(Cn5nnc6ccccc65)C(=O)[C@H]3N(CCCO)C(=O)[C@@H]4C2C(=O)O1` (some centres not stated), the z-score was 0.356 (inactive).
On to `COc1ccc(C#Cc2ccc3c(c2)[C@]2(C(=O)N3)[C@H](c3ccc(OCCO)cc3)N3[C@H](c4ccccc4)[C@H](c4ccccc4)OC(=O)[C@H]3[C@@H]2C(=O)Nc2nc3ccccc3s2)cc1`, for which the z-score is -1.23 (inactive).
In the case of `C=C(C(=O)CC[C@H](OC(=O)c1cccnc1)c1ccccc1OCCO)C(C)C`, the z-score is 0.626 (inactive).
Still for that read-out and setting: for `C=CC[C@@]1(C(=O)NCCN2CCOCC2)N=C(c2ccc(OCCCO)cc2)O[C@@H]1c1ccccc1CN=[N+]=[N-]` the value was -0.468 (inactive).
The same measure, in the same setting: for `C=CCOC(=O)[C@H]1[C@@H]2C(=O)O[C@@H](c3ccccc3)[C@@H](c3ccccc3)N2[C@@H](c2ccc(OCCOC(=O)[C@@H]3C[C@@H]4C(=O)NCC(=O)N4[C@@H]3c3ccc(O)cc3)cc2)[C@]12C(=O)Nc1ccc(I)cc12` the value was -0.148 (inactive).
The same measure, in the same setting: for `CCOC(=O)C[C@H]1[C@H](OC(=O)c2ccc(C(=O)c3ccccc3)cc2)[C@@H](NC(=O)c2ccc3ccccc3n2)c2cc(OCCCO)ccc2N1C(=O)c1ccc2ccccc2n1` the value was 1.04 (inactive); for `C=CCC(OC(C)=O)[C@@H]1[C@@H](N(Cc2ccc(-c3cccc(C(F)(F)F)c3)o2)C(=O)Cc2ccc(OC)cc2)c2cc(OCCCO)ccc2N1C(=O)Cc1ccc(OC)cc1` (some centres not stated), 0.139 (inactive); for `C=CCC(OC(C)=O)[C@@H]1[C@@H](N(Cc2ccc(-c3ccccc3)cc2)C(=O)c2ccc(C)cc2)c2cc(OCCCO)ccc2N1C(=O)Cc1ccc(OC)cc1` (some centres not stated), 0.267 (inactive).
Regarding `C=C(COC)C(=O)CC[C@@H](OC(=O)c1ccccc1-c1ccccc1C(=O)O)c1ccc(CO)o1`, the z-score was -1.03 (inactive).
On to `CN(C)CCCC[C@@H]1NC(=O)[C@@H]2C[C@H](C(=O)NCCCCCN)[C@H](c3ccc(O)cc3)N2C1=O`, for which the z-score was -0.475 (inactive).
For the molecule `CN(C)CCCN1C(=O)[C@@]2(c3ccc([N+](=O)[O-])cc3)CC(=O)N(C3CCCCC3)[C@@H]2c2ccc(CO)cc21`, the z-score is 0.572 (inactive).
As for `O=C1C2C=CC(C(O)c3cccc4ccccc34)N(n3cnnc3)C2C(=O)N1Cc1ccccc1` (configuration not stated), the z-score is -0.522 (inactive).
With `COCCCNC(=O)[C@]1(Cc2ccccc2N=[N+]=[N-])N=C(c2ccc(OCCCO)cc2)O[C@@H]1c1ccccc1CN=[N+]=[N-]`, the z-score was -1.2 (inactive).
Turning to `C=C(COC)C(=O)CC[C@H](OC(=O)c1cccnc1)c1ccccc1OCCO`, the z-score is 0.138 (inactive).
Consider `CCOC(=O)N1C(c2ccc(OCCCO)cc2)=NC(C(=O)OC)N1C(=O)OCC` (configuration not stated), for which the z-score was 0.352 (inactive).
For `C=CCOC(=O)[C@H]1[C@@H]2C(=O)O[C@@H](c3ccccc3)[C@@H](c3ccccc3)N2[C@@H](c2ccc(OCCOC(=O)[C@H]3C[C@H]4C(=O)N[C@@H](CCCC[N+](C)(C)C)C(=O)N4[C@H]3c3ccc(O)cc3)cc2)[C@]12C(=O)Nc1ccccc12`, the z-score is 0.896 (inactive).
For `CC(C)N1C(=O)c2ccccc2[C@](C)(C(=O)NCCCN(C)C)[C@@H]1c1ccc(CO)cc1`, the z-score is 0.565 (inactive).
Regarding `C=CCC(OC(C)=O)[C@@H]1[C@@H](N(Cc2ccc(-c3ccccc3)cc2)C(=O)c2ccc(C)cc2)c2cc(OCCCO)ccc2N1C(=O)c1ccc2ccccc2n1` (some centres not stated), the z-score was 1.87 (inactive).
In the case of `COC(=O)[C@@]1(Cc2ccc(F)cc2)[C@H]2c3cc(C(=O)N4CCCC4)n(Cc4ccc(Cl)c(C(F)(F)F)c4)c3C[C@H]2CN1C(=O)c1ccccc1`, the z-score is -1.53 (inactive).
On to `COCCCNC(=O)[C@@]1(Cc2ccccc2I)c2ccccc2C(=O)N(Cc2ccccc2)[C@H]1c1ccc(CO)cc1`, for which the z-score was 1.67 (inactive).
On to `CC(=O)NCCCC[C@@H]1NC(=O)[C@@H]2C[C@H](C(=O)NCc3ccc(F)cc3)[C@H](c3ccc(O)cc3)N2C1=O`, for which the z-score is 0.361 (inactive).
With `CCOC(=O)C1=CC[C@@H](c2cccc(Cl)c2)N(S(=O)(=O)c2ccc(C)cc2)[C@H]1c1ccc(C#N)cc1`, the z-score is 1.27 (inactive).
Same read-out and setting: the result for `CCCNC(=O)[C@@]1(C)c2ccccc2C(=O)N(Cc2cc(C(F)(F)F)cc(C(F)(F)F)c2)[C@H]1c1ccc(CO)cc1` reads 1.27 (inactive); that for `COC(=O)c1c2oc(c1C(=O)OC)C(=O)N[C@H](Cc1ccccc1)Cn1nncc1C1(CCCCC1)NC(=O)N[C@H](CO)CC2`, 0.286 (inactive).
On the same count and under the same terms, for `CN(C)CCCC[C@@H]1NC(=O)[C@@H]2C[C@H](C(=O)NCc3ccc(F)cc3)[C@H](c3cccc(OCCO)c3)N2C1=O` the value was -0.158 (inactive); for `COc1ccc([Si](C)(C)[C@@H]2[C@@H](CCn3cc([C@H](O)c4ccccc4)nn3)O[C@]3(C(=O)N(C)c4ccccc43)[C@H]2C)cc1`, -1.89 (inactive).
